High-throughput results (PubChem)
This is a sample that favours compounds with a hit; in the whole collection about 27% have one here.
CYP2C19 activ = activators of human cytochrome P450 2C19; P33261; recombinant CYP2C19, luciferin-H EGE luminescence; stronger effect = higher value; 0 = fully inhibited enzyme, 1 = untreated enzyme; activation factor at 5 µM; 96,000 tested, under 10 active;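 active = activation factor of at least 2 at 5 µM in the primary screen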
Target sequence (P33261 whole entry, looked up): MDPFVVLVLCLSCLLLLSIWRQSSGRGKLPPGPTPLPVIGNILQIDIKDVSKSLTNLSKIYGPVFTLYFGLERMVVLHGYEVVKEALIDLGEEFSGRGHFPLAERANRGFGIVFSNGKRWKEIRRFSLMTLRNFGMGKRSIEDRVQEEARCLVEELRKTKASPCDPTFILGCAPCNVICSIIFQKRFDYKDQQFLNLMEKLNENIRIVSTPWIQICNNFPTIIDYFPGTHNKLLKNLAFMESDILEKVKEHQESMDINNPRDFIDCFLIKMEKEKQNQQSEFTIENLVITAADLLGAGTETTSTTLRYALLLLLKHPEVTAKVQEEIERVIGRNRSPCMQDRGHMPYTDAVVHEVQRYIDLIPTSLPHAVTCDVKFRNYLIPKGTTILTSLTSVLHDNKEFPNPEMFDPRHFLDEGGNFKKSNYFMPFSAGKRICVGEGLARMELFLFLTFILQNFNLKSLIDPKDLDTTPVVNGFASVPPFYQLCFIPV
CYP2C9 activ = increases human cytochrome P450 2C9 activity. P11712. recombinant CYP2C9, luciferin-H conversion, luminescence; stronger effect = higher value; factor 1 = untreated enzyme, 0 = blocked. activation factor at 5 µM. hit rate 1.4% among 96,000. AID 1024;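 active = activation factor of 2 or more for CYP2C9 at a 5 µM dose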
CYP2C19 inhib = blocks human cytochrome P450 2C19; CYP2C19 Supersomes, luciferin-H EGE luminescence, 30 min; inhibition, % at 5 µM; hit rate 21% among 96,000;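 active = CYP2C19 inhibition above a set limit at 5 µM in the primary screen, cut at about 50% in these data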
CYP2C9 inhib = blocks human cytochrome P450 2C9. P11712. CYP2C9 Supersomes, luciferin-H conversion, luminescence. inhibition, % at 5 µM. hit rate 20% among 96,000;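 active = blocking of liver enzyme CYP2C9 beyond about 50% at 5 µM, limit read from the data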
EphB4 ephrin blk = antagonists of human EphB4-ephrin-B2 interaction. P54760. EphB4 LBD / TNYL-RAW-Alexa532 peptide, fluorescence polarization. inhibition, % at 7 µM. hit rate 0.15% among 97,000;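 active = inhibition above the screen-wide mean inhibition plus 3 SD, cut at about 15% in these data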
Large screens that a line does not name were inactive.

COc1ccc(NS(=O)(=O)c2ccc(SC)cc2)cc1	CYP2C19 inhib 100.0, CYP2C9 inhib 96.1
Cc1ccc(C)c(SCc2noc(C(=O)NCC3CCCO3)c2C(=O)O)c1 (configuration not stated)	none
O=C(CCn1nnc(-c2cccs2)n1)NCc1ccccc1Cl	CYP2C9 inhib 64.7
O=C(CSc1nc2ccc(Cl)cc2[nH]1)NCc1ccco1	CYP2C9 inhib 51.2
Clc1ccc(-c2nnc(SCc3nc4ccccc4[nH]3)o2)c(Cl)c1	none (no result: CYP2C19 activ, CYP2C9 activ, CYP2C19 inhib, CYP2C9 inhib)
CC(=O)Nc1ccc(S(=O)(=O)N2CCN(c3cc(C)ccc3C)CC2)cc1	CYP2C9 inhib 85.3 (no result: EphB4 ephrin blk)
OC1(c2cccc(C(F)(F)F)c2)CCN(c2ncnc3c2[nH]c2ccccc23)CC1	none (no result: CYP2C19 activ, CYP2C9 activ, CYP2C19 inhib, CYP2C9 inhib)
CCOC(=O)c1sc(NC(=O)CSc2nnc(-c3ccco3)n2CC)c(C(=O)OCC)c1C	CYP2C9 inhib 96.3
Cc1ccccc1Cn1c(CN2CCN(C(=O)c3ccco3)CC2)nc2c1c(=O)n(C)c(=O)n2C	none (no result: EphB4 ephrin blk)
CC(=O)Nc1ccc(N2C(C(C)=O)=NN(c3ccc(Cl)cc3)C2c2sccc2C)cc1 (configuration not stated)	EphB4 ephrin blk 17 (no result: CYP2C19 activ, CYP2C9 activ, CYP2C19 inhib, CYP2C9 inhib)
O=C(c1cc2sccc2n1Cc1ccc(F)cc1)N1CCCc2ccccc21	none (no result: CYP2C19 activ, CYP2C9 activ, CYP2C19 inhib, CYP2C9 inhib)
CCOCCCNC(=S)NCCNc1nc2c(C)cccc2cc1C#N	none
O=C1NC(Cc2c[nH]c3ccccc23)C(=O)N1CCOc1ccccc1 (configuration not stated)	CYP2C19 inhib 82, CYP2C9 inhib 57
CC(C)(C)NC(=O)C(c1ccccn1)N(C(=O)c1ccc2c(c1)OCCO2)C1CCCC1 (configuration not stated)	none
c1ccc(-c2nnc(SCc3nc4ccccc4[nH]3)n2Cc2ccco2)nc1	CYP2C19 inhib 51.3, CYP2C9 inhib 89.8
COC(=O)c1ccccc1NC(=O)CN1C(=O)CSC1=O	none (no result: EphB4 ephrin blk)
Cc1ccc(NC(=O)CSc2nnc(CCNC(=O)OC(C)(C)C)o2)c(C)c1	none
CCNC(=O)NC(=O)COC(=O)c1ccccc1SCC(=O)NC(=O)NCC	CYP2C19 inhib 56, CYP2C9 inhib 83
O=S(=O)(c1cccs1)N1CN(Cc2ccc(F)cc2)c2nc3ccccc3nc21	CYP2C9 inhib 70.5
COc1ccc(C(=O)N2c3cc4c(cc3C(C)=CC2(C)C)OCO4)cc1	CYP2C19 inhib 91.5, CYP2C9 inhib 95.4
COC(=O)c1ccc(CC(=O)c2ccc(O)cc2O)o1	CYP2C9 inhib 52.5
N#Cc1nc(-c2ccco2)oc1N1CCN(c2cccc(Cl)c2)CC1	CYP2C19 inhib 76, CYP2C9 inhib 69
CC(C)OC(=O)c1ccc(NC(=O)c2ccco2)cc1	CYP2C19 inhib 57
Cn1c(=O)[nH]c(=O)c2c1nc(NCc1ccco1)n2CCCc1ccccc1	none
COC(=O)c1cccc(NC(=O)C2C3CCC(C3)C2C(=O)O)c1 (configuration not stated)	none
COc1ccc(NC(=O)c2cnn3c(C(F)(F)F)cc(-c4ccco4)nc23)cc1OC	none
O=C(NC1CCCCC1)C(c1ccccc1)N(C(=O)c1cccs1)c1ccc2c(c1)OCO2 (configuration not stated)	none
CCOC(=O)N1CCC(N2Cc3cccc(C(=O)Nc4ccc(F)cc4)c3C2=O)CC1	CYP2C9 inhib 89.7
Cc1cc(C)c(C#N)c(SCCS(=O)(=O)Cc2ccccc2)n1	none
COC(=O)c1cc2ccsc2n1Cc1nc(-c2ccc(OC)cc2)oc1C	CYP2C9 inhib 59
O=C(NCC(=O)N(c1cccnc1)C(C(=O)NC1CCCC1)c1ccco1)c1cccs1 (configuration not stated)	none
COc1ccccc1NC(=O)Cc1cccs1	none
Nc1nnc(CCCCc2cccs2)o1	none
CCn1c(Cn2nnc(-c3ccccc3)n2)nnc1SCC(=O)Nc1cccc(C)c1C	CYP2C19 inhib 68, CYP2C9 inhib 57
O=C(OCC(=O)N1CCN(c2ccccc2)CC1)c1ccc2ccccc2n1	CYP2C9 activ 2.3
CCOC(=O)C1C2C=CC3(CN(c4ccc(Cl)c(F)c4)C(=O)C13)O2 (configuration not stated)	none (no result: CYP2C19 activ, CYP2C9 activ, CYP2C19 inhib, CYP2C9 inhib)
O=C(C1CCN(S(=O)(=O)c2cccc3cccnc23)CC1)N1CCN(c2ccc(Cl)cc2)CC1	CYP2C9 activ 2.3, CYP2C19 inhib 85.2
CC(C)NC(=O)/C(=C\c1cccc([N+](=O)[O-])c1)NC(=O)c1ccccc1	none
NC(=O)c1c(NC(=O)COC(=O)CSc2nnc(-c3ccc(Cl)cc3)o2)sc2c1CCC2	CYP2C9 inhib 79
CCOC(=O)N1CCN(CC(O)COCCC23CC4CC(CC(C4)C2)C3)CC1 (configuration not stated)	none
CCOC(=O)c1cc2c(=O)n3ccccc3nc2n(Cc2ccccc2)c1=N	none
COc1cc(-c2nc3cnccc3n2C)cc(OC)c1OC	none
Cc1ccc2[nH]c3c(N4CCN(Cc5ccccc5)CC4)ncnc3c2c1	CYP2C19 inhib 78, CYP2C9 inhib 95
O=C1OCCC1Sc1nnc(-c2ccc(O)cc2)o1 (configuration not stated)	none
O=C(Nc1nc2c(s1)COc1ccccc1-2)c1cccs1	CYP2C9 inhib 62.8
